Bioassay records from PubChem.
Shown are actives, neighbours in structure and some others; about 2.1% of the full set was active somewhere.
PrPC surface inh: cell surface PrPC inhibition, primary TR-FRET screen | P04156 | TR-FRET read-out | inhibition, % at 13.8 µM | hit rate 0.43% among 370,000 | AID 720596; in the data active = inhibition above about 24%
PrP 5UTR inh: inhibition of PrP 5' UTR reporter expression; cell-based PrP 5' UTR mRNA reporter, plate reader; inhibition, % (concentration not given with the values); hit rate 0.35% among 340,000; in the data active = inhibition above about 52%
DUSP3 inh: DUSP3 (human) phosphatase inhibition. inhibition, % at 13.3 µM. P51452. recombinant VHR phosphatase, pNPP absorbance. hit rate 0.52% among 290,000. AID 1654; in the data active = inhibition above about 50%
MazF activator: MazEF (E. coli) toxin RNase activation; activation, % at 20 µM; hit rate 0.32% among 350,000; P0AE70; FAM/BHQ RNA-DNA oligo cleavage fluorescence, 5 h; in the data active = activation above about 50%
BJeLR viability: BJeLR cell viability loss | inhibition, % (concentration not given with the values) | hit rate 0.17% among 300,000 | BJeLR (HRASV12) viability, CellTiter-Glo ATP luminescence, 48 h; in the data active = inhibition above about 50%
PfHsp40 yeast: restores yeast growth despite PfHsp40 toxicity | S. cerevisiae expressing PfHsp40, growth rescue, ATP luminescence | growth rescue, % at 12.5 µM | hit rate 0.68% among 340,000; in the data active = growth rescue above about 28%, passing the limit was not always enough;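 also: yeast W303a lacking pdr1 and pdr3 grown in galactose medium; growth measured after three days at 30 °C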
PrPC TRFRET cf: cell surface PrPC inhibition, TR-FRET confirmation; shares compounds with PrPC surface inh; cell surface PrPC level; inhibition, % at 13.8 µM; hit rate 65% among 1,500; in the data active = inhibition above about 25%
LD9 tox: LD9 cell cytotoxicity, PrPc inhibitor counter-screen. shares compounds with PrPC surface inh. LD9 cells cytotoxicity, luminescence viability. inhibition, % at 13.8 µM. hit rate 29% among 1,500; in the data active = inhibition above about 9.5%
A number is an active result; – = inactive; ? = inconclusive; · = no result shown.

SMILES	PrPC surface inh	PrP 5UTR inh	DUSP3 inh	MazF activator	BJeLR viability	PfHsp40 yeast	PrPC TRFRET cf	LD9 tox
CC(C)(C)c1cc(CCC(=O)NNC(=O)c2ccco2)cc(C(C)(C)C)c1O	–	–	–	–	–	–	·	·
C[C@@H]1C[C@H]2O[C@@H]2/C=C\C=C\C(=O)Cc2cc(O)cc(O)c2C(=O)O1	81.2	·	·	·	·	·	47.7	61.2
C=CCC[C@@H](Cc1ccc(F)cc1)C(=O)OCCNC(=O)[C@H](CC=C)CC(=O)NCCO	–	–	·	–	·	?	·	·
CC(=O)NC(c1ccc(C)cc1)c1cc(Cl)c2cccnc2c1O (configuration not stated)	–	–	–	–	–	–	·	·
Cc1cc(C)cc(C(=O)OCCCN(C)C2CN(Cc3cn(Cc4cccc(F)c4)nn3)S(=O)(=O)C2)c1 (configuration not stated)	–	·	·	·	·	·	·	·
Cc1cccc(C)c1NC(=O)CN(C)C(=O)CC1OC(=O)c2ccccc21 (configuration not stated)	–	–	·	–	–	–	·	·
COC(=O)[C@]12C[C@H](CC(=O)N3CCCC3)C(=O)N(Cc3cccc4ccccc34)C1=C[C@H](C1CCCC1)O[C@@H]2C	–	·	·	·	·	·	·	·
CC(C)(C)c1csc(NC(=O)Cn2cnc3ccccc3c2=O)n1	35.5	–	–	–	–	–	24.9	–
CCOC(=O)N1C2CCC(C2)N1C(=O)OCC	–	–	·	–	·	–	·	·
COc1ccc(NS(=O)(=O)c2ccc(-c3cnc(C4CC4)o3)cc2)cc1OC	31.6	–	52.1	–	–	–	–	23.0
Cc1ccc(S(=O)(=O)NC(=O)C2(C)CCN2C(=O)C2CCCCC2)cc1 (configuration not stated)	–	·	·	·	·	·	·	·
O=[N+]([O-])c1ccc2nc(CNc3nc(N4CCOCC4)nc4c3ncn4-c3ccsc3)[nH]c2c1	–	·	·	·	·	·	·	·
CCO[C@H]1OC(C(=O)NCc2nc3ccccc3[nH]2)=C[C@@H](C2CCCCC2)[C@@H]1CCCO	43.6	–	–	–	–	–	25.2	–
O=C(N/N=C/c1ccccc1C(=O)O)c1cccc(S(=O)(=O)N2CCCCC2)c1	–	·	·	–	·	–	·	·
N#CC1=C(N)NC(=S)C(C(N)=O)C1c1ccc([N+](=O)[O-])cc1 (configuration not stated)	–	–	–	–	–	–	·	·
COC(=O)[C@]12C[C@H](CC(=O)NCc3ccc(C)o3)C(=O)N(Cc3ccccc3)C1=C[C@H](COCc1ccccc1)O[C@@H]2C	–	·	·	·	·	·	·	·
CC(=O)c1sc(NC(=O)Cc2c(F)cccc2Cl)nc1C	40.9	–	–	–	–	–	43.5	–
Cc1noc(C)c1CC(=O)N1CCCC(C(=O)c2ccc(C(C)(C)C)cc2)C1 (configuration not stated)	–	–	–	–	–	–	·	·
CC(C)CCNC(=O)C(c1ccc(O)cc1)N(Cc1cccs1)C(=O)C1COc2ccccc2O1 (configuration not stated)	24.8	–	–	–	–	–	–	–
O=C(CSc1nnc(-c2ccccc2)o1)NC1CC1	–	–	·	–	–	–	·	·
COC(=O)N1C2CCCCC2=NN(c2ccccc2)N1C(=O)OC (configuration not stated)	28.9	·	·	·	·	·	–	–
CC(C)(C)CN1CCN(CC#Cc2ccccc2)CC1CCO (configuration not stated)	–	–	–	–	–	–	·	·
COc1ccc(N2CCN(CCCNC(=O)C3CCC(CNc4nc(=S)[nH]c5ccccc45)CC3)CC2)cc1 (configuration not stated)	32.8	–	–	–	–	–	27.7	13.9
CC1C(=O)N(Cc2cn(CCC3OCCO3)nn2)CCS(=O)(=O)N1Cc1ccc(-c2ccc(Cl)c(Cl)c2)cc1 (configuration not stated)	–	·	·	–	·	·	·	·
CN1C2CCC1CC(=NO)C2	83.9	–	–	–	–	–	–	–
SMILES	PrPC surface inh	PrP 5UTR inh	DUSP3 inh	MazF activator	BJeLR viability	PfHsp40 yeast	PrPC TRFRET cf	LD9 tox
O=C(N/N=C/c1ccc(O)cc1)c1[nH]c2ccc(Br)cc2c1-c1ccccc1	–	–	–	–	–	–	·	·
C#Cc1ccc(NC(=O)C2(C)CCN2C(=O)C2(c3ccccc3)CCCC2)cc1 (configuration not stated)	–	·	·	·	·	·	·	·
Cc1cc(C)nc(SCC(=O)Nc2ccnc3ccccc23)n1	45.7	–	–	–	–	–	43.2	16.3
COc1cccc2c(NCc3ccccc3)nc(-n3c(N)nc4ccccc43)nc12	70.0	·	·	·	·	·	49.3	98.2
CC(NS(=O)(=O)c1cccc(Cl)c1)C(=O)Nc1ccc(-c2nc3ccccc3s2)cc1 (configuration not stated)	–	–	–	–	–	–	·	·
C[C@H]1C[C@@H](C)C(=O)[C@@H]([C@H](O)CC2CC(=O)NC(=O)C2)C1	89.2	–	–	–	–	–	97.7	31.7
Cc1ccc2c(Cl)c(C(=O)NCc3cccnc3)sc2c1	28.8	–	–	–	–	–	43.0	–
COC(=O)c1ccccc1NC(=O)CSc1nc(C)cc(C)n1	–	–	–	–	–	–	·	·
O=[N+]([O-])c1cccnc1S(=O)(=O)c1ccccc1	38.0	–	–	–	–	104.2	–	97.8
CCc1cc2c(=O)c(-c3ccc4c(c3)OCCO4)coc2cc1OS(C)(=O)=O	36.4	–	–	–	–	–	31.4	–
CN1/C(=C\C(=S)NC(=O)c2cccc(Br)c2)C(C)(C)c2ccccc21	25.2	–	–	–	–	–	30.1	15.8
O=C(Nc1cc(S(=O)(=O)N2CCCCC2)ccc1Cl)c1ccccc1NS(=O)(=O)c1ccc(F)cc1	25.2	–	–	–	50.7	–	33.0	24.7
COc1ccc(CCNc2ncnc3c2oc2ccccc23)cc1OC	26.9	–	–	–	–	–	27.2	20.2
Cc1nn(Cc2ccccc2)c2sc(C(=O)NCc3cccnc3)cc12	24.5	–	–	–	–	–	–	–
CCN(CC)C(=O)CSc1nc2c(sc(=S)n2-c2ccccc2)c(=O)n1-c1ccc(OC)cc1OC	–	–	–	–	–	–	·	·
Cc1cc(SCCC(=O)O)nc2c(C)cccc12	70.9	–	–	–	–	–	68.6	–
CN(C)C(=O)c1ccc(Cc2cn(C)c3ccccc23)nc1	–	·	·	·	·	·	·	·
CCOC(=O)c1sc2ncnc(NCc3ccco3)c2c1C	24.5	–	–	–	–	–	–	14.8
CCOC(=O)CSC1=C(C#N)C(c2ccccc2Cl)C(C(=O)OC)C(=O)N1 (configuration not stated)	–	–	–	–	–	–	·	·
COC(=O)C1=C(C(=O)OC)[C@@]2([C@@H](Cc3ccc(C)cc3)Nc3ccccc3)C=C[C@@H]1O2	66.9	·	·	·	·	·	–	98.4
CCCCCc1c(CC)ncn1CCc1ccccc1OC	28.9	·	·	·	·	·	–	22.1
Cc1cc(NC(c2cccnc2)c2ccc3cccnc3c2O)no1 (configuration not stated)	–	–	–	–	–	?	·	·
FC(F)(F)c1ccc2nc(CNc3nc(N4CCOCC4)nc4c3ncn4-c3ccsc3)[nH]c2c1	40.9	·	·	·	·	·	36.8	16.7
CC(=O)Nc1ccc(Nc2nc(-c3ccccc3)nc3ccccc23)cc1	29.6	–	–	–	–	–	–	16.7
